Reference: PubChem BioAssay (NCI)
Compounds without any hit were thinned out: in the full panel of roughly 79,000, 15% have a hit. The source made the active and inactive calls. Rule as the data show it: active = growth inhibition above about 70%; inactive = the rest.

What was measured:
[1] = NCI Yeast Anticancer Drug Screen. Data for the mec2-1 strain (AID 157); details: S. cerevisiae mec2-1 strain, active compounds read high
Method in brief: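 Test agents were screened against the mec2-1 yeast strain, with defined DNA repair or cell cycle alteration. Growth was scored as inhibition against vehicle-only controls.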

[2] = NCI Yeast Anticancer Drug Screen. Data for the rad14 strain (AID 159);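 also: 0% = growth of vehicle-treated control cultures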; details: S. cerevisiae rad14 strain growth inhibition, active compounds read high
Method in brief: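 Vehicle-treated cultures served as the baseline for growth inhibition of a DNA repair-mutant yeast strain exposed to each compound.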

[3] = NCI Yeast Anticancer Drug Screen. Data for the sgs1 mgt1 strain (AID 161);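 also: 0% = growth of cultures given vehicle only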; details: S. cerevisiae sgs1 mgt1 strain, active compounds read high
Method in brief: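 Genetically altered yeast, compound exposure, growth inhibition relative to vehicle.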

[4] = NCI Yeast Anticancer Drug Screen. Data for the CLN2oe strain (AID 163);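 also: 0% = growth of vehicle-only control cultures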; details: S. cerevisiae CLN2oe strain, active compounds read high
Method in brief: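 Here, growth inhibition in a cell-cycle-altered yeast strain after compound exposure was quantified against vehicle control growth.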

[5] = NCI Yeast Anticancer Drug Screen. Data for the cln2 rad14 strain (AID 165);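 also: 0% = growth equal to vehicle treated cultures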; details: S. cerevisiae cln2 rad14 strain, active compounds read high
Method in brief: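 Growth of compound-exposed yeast (cln2 rad14 genotype) measured and expressed as inhibition relative to vehicle.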

[6] = NCI Yeast Anticancer Drug Screen. Data for the bub3 strain (AID 167); details: S. cerevisiae bub3 mutant strain, active compounds read high
Method in brief: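 Inhibition values come from growth of compound-treated mutant yeast normalised to vehicle-treated controls.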

[7] = NCI Yeast Anticancer Drug Screen. Data for the wt2 strain (AID 169);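 also: 0% = growth of vehicle-treated yeast cultures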; details: S. cerevisiae wt2 strain growth inhibition, active compounds read high
Method in brief: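 Genetically defined yeast strains from a DNA-repair/cell-cycle panel were used. Compound-exposed yeast growth was measured, and the inhibition was calculated relative to vehicle treatment.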

[8] = NCI Yeast Anticancer Drug Screen. Data for the mlh1 strain (AID 171);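 also: 0% = growth of vehicle-treated control cultures of the same strain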; details: S. cerevisiae mlh1 strain growth inhibition, active compounds read high
Method in brief: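 Here the genetically defined yeast mutant is grown with each compound, and the extent to which its growth falls below that of vehicle-exposed cells is reported.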

[9] = NCI Yeast Anticancer Drug Screen. Data for the sgs1 strain (AID 173);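 also: 0% = growth of vehicle-only control cultures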; details: S. cerevisiae sgs1 mutant, active compounds read high
Method in brief: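 Relative growth inhibition, referenced to vehicle, was determined in a yeast strain with a defined alteration affecting DNA damage repair or cell cycle control after compound exposure.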

[10] = NCI Yeast Anticancer Drug Screen. Data for the mlh1 rad18 strain (AID 175); details: S. cerevisiae mlh1 rad18 strain growth inhibition, active compounds read high
Method in brief: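 In this whole-cell yeast screen, a strain with altered DNA damage repair is challenged with compound, and its growth is measured against matched vehicle-treated controls.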

[11] = NCI Yeast Anticancer Drug Screen. Data for the rad18 strain (AID 177); details: S. cerevisiae rad18 mutant growth inhibition, active compounds read high
Method in brief: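 Screen uses a yeast strain with a defined lesion in DNA damage repair; compound effect is read as loss of growth compared to untreated vehicle cultures.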

[12] = NCI Yeast Anticancer Drug Screen. Data for the rad52 strain (AID 147);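 also: 0% = growth of vehicle-treated control cultures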; details: S. cerevisiae rad52 mutant growth inhibition, active compounds read high
Method in brief: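 Measured: yeast growth inhibition. System: strain with a defined DNA damage repair alteration. Reference: vehicle-treated control cultures.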

[13] = NCI Yeast Anticancer Drug Screen. Data for the wt1 strain (AID 149);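 also: 0% = growth of vehicle-treated wt1 cultures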; details: S. cerevisiae wt1 strain (SPY 50644) growth inhibition, active compounds read high
Method in brief: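 Vehicle-normalised growth inhibition; strain wt1; compound exposure.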

[14] = NCI Yeast Anticancer Drug Screen. Data for the rad50EPP+ strain (AID 151);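 also: 0% = growth of vehicle-treated control cultures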; details: S. cerevisiae rad50 mutant strain, active compounds read high
Method in brief: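 One strain with a rad50 alteration (rad50EPP+) was compound-treated, its growth then compared to that of vehicle controls.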

[15] = NCI Yeast Anticancer Drug Screen. Data for the mgt1 strain (AID 153); details: S. cerevisiae mgt1 mutant growth inhibition, active compounds read high
Method in brief: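 After exposure of the mgt1 yeast mutant to compound, growth was measured and reported as inhibition compared with vehicle controls.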

[16] = NCI Yeast Anticancer Drug Screen. Data for the rad50 strain (AID 155);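 also: 0% = growth of vehicle-only cultures of the same strain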; details: S. cerevisiae rad50 strain growth inhibition, active compounds read high
Method in brief: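 A DNA repair-deficient yeast mutant serves as the test organism; compound-induced growth inhibition is calculated against vehicle-treated cells.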

[17] = at 5.0 µM (retest, dose inferred, filed as 0.5)
[18] = at 50.0 µM (retest, dose inferred, filed as 5.0)

Measured: growth inhibition

CC1=COC2=C(C)C(=O)C(=O)c3c(C)ccc1c32
active: [1]; at 33.0 µM 80% | [1]; at 50.0 µM 89.2% | [1]; at 100.0 µM 95% | [2]; at 33.0 µM 79% | [2]; at 100.0 µM 95% | [3]; at 50.0 µM 77.5% | [4]; at 33.0 µM 77% | [4]; at 100.0 µM 95% | [5]; at 50.0 µM 77.8% | [6]; at 3.7 µM 70% | [6]; [17] 77% | [6]; at 11.0 µM 84% | [6]; at 33.0 µM 91% | [6]; [18] 82% | [6]; at 50.0 µM 81% | [6]; at 100.0 µM 93% | [7]; at 100.0 µM 91% | [8]; at 33.0 µM 82% | [8]; at 100.0 µM 94% | [9]; at 33.0 µM 80% | [9]; at 100.0 µM 94% | [10]; [18] 71% | [10]; at 50.0 µM 80% | [11]; at 33.0 µM 79% | [11]; at 100.0 µM 93%
inactive: [1]; [17] 36% | [1]; at 11.0 µM 48% | [1]; [18] 59% | [2]; at 1.2 µM 10% | [2]; at 3.7 µM 17% | [2]; at 11.0 µM 20% | [3]; [17] 51% | [3]; [18] 67% | [4]; at 1.2 µM 37% | [4]; at 3.7 µM 44% | [4]; at 11.0 µM 36% | [5]; [17] 16% | [5]; [18] 32% | [6]; at 1.2 µM 67% | [7]; at 1.2 µM -19% | [7]; at 3.7 µM -18% | [7]; at 11.0 µM -19% | [7]; at 33.0 µM 6% | [8]; at 1.2 µM 25% | [8]; at 3.7 µM 27% | [8]; at 11.0 µM 47% | [9]; at 1.2 µM 23% | [9]; at 3.7 µM 29% | [9]; at 11.0 µM 35% | [10]; [17] 5% | [11]; at 1.2 µM -3% | [11]; at 3.7 µM 18% | [11]; at 11.0 µM 30%

NCCCSc1ccccc1
inactive: [12]; at 1.2 µM -2% | [12]; at 3.7 µM -2% | [12]; at 11.0 µM -4% | [12]; at 33.0 µM -4% | [12]; at 100.0 µM -2% | [13]; at 1.2 µM -2% | [13]; at 3.7 µM -4% | [13]; at 11.0 µM -2% | [13]; at 33.0 µM -3% | [13]; at 100.0 µM -3% | [14]; at 1.2 µM -3% | [14]; at 3.7 µM -1% | [14]; at 11.0 µM -4% | [14]; at 33.0 µM -8% | [14]; at 100.0 µM -6% | [15]; at 1.2 µM -3% | [15]; at 3.7 µM -4% | [15]; at 11.0 µM -4% | [15]; at 33.0 µM 13% | [15]; at 100.0 µM -1% | [16]; at 1.2 µM -3% | [16]; at 3.7 µM -2% | [16]; [17] 2% | [16]; at 11.0 µM -2% | [16]; at 33.0 µM -3% | [16]; [18] -19% | [16]; at 50.0 µM -25.2% | [16]; at 100.0 µM -2% | [1]; at 1.2 µM -1% | [1]; at 3.7 µM 0% | [1]; [17] -8% | [1]; at 11.0 µM 1% | [1]; at 33.0 µM 0% | [1]; [18] -30% | [1]; at 50.0 µM 14.7% | [1]; at 100.0 µM 0% | [2]; at 1.2 µM -2% | [2]; at 3.7 µM -1% | [2]; at 11.0 µM -1% | [2]; at 33.0 µM -1% | [2]; at 100.0 µM -1% | [3]; [17] -11% | [3]; [18] -6% | [3]; at 50.0 µM -1.9% | [4]; at 1.2 µM -4% | [4]; at 3.7 µM -3% | [4]; at 11.0 µM 0% | [4]; at 33.0 µM -4% | [4]; at 100.0 µM -5% | [5]; [17] -3% | [5]; [18] 37% | [5]; at 50.0 µM 34.4% | [6]; at 1.2 µM -2% | [6]; at 3.7 µM -3% | [6]; [17] 8% | [6]; at 11.0 µM -1% | [6]; at 33.0 µM -1% | [6]; at 50.0 µM -0.3% | [6]; at 100.0 µM -4% | [7]; at 1.2 µM -2% | [7]; at 3.7 µM -2% | [7]; at 11.0 µM -2% | [7]; at 33.0 µM -2% | [7]; at 100.0 µM -1% | [8]; at 1.2 µM -2% | [8]; at 3.7 µM -4% | [8]; at 11.0 µM -2% | [8]; at 33.0 µM -4% | [8]; at 100.0 µM -2% | [9]; at 1.2 µM 0% | [9]; at 3.7 µM 1% | [9]; at 11.0 µM 2% | [9]; at 33.0 µM 0% | [9]; at 100.0 µM 1% | [10]; [17] -21% | [10]; [18] -15% | [10]; at 50.0 µM -4.65% | [11]; at 1.2 µM -1% | [11]; at 3.7 µM -1% | [11]; at 11.0 µM -8% | [11]; at 33.0 µM 1% | [11]; at 100.0 µM -1%
active: [6]; [18] 78%
